Assay results: PubChem BioAssay (NCI)
This is part of a sample that, as a whole, favours compounds with a hit. Of some 83,000 tested, about 20% had one in any assay.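 In brief: 96-well plates, 48 h treatment, single concentration, percent growth endpoint.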 Calls of active or inactive are those of the source. How the source made its calls: active means growth percent below 10; inactive means the rest.

System: SF-268 CNS
Assay: NCI-60 one-dose screen, 48 h (100 = growth as untreated, 0 = no growth, -100 = all killed)
Details: 10 µM unless noted

| Structure (SMILES) | growth |
| --- | --- |
| COc1cccc(/C=C2\Oc3cc(OCCN4CCCC4)ccc3C2=O)c1 | 91.8% (inactive) |
| COc1ccc(-c2nc3ccc(-c4nc5ccc(N6CCN(c7ccncc7)CC6)cc5[nH]4)cc3[nH]2)cc1OC | 38.4% (inactive) |
| Cc1ccc(C2=NN3C(C2)c2cc(Br)ccc2OC32CCN(Cc3ccccc3)CC2)o1 (centres undefined) | 84.4% (inactive) |
| COc1cc2c(cc1-c1c(C)noc1C)ncc1nc(-c3ccccn3)n([C@H](C)COC(F)F)c12 | 70.9% (inactive) |
| Cc1oc(-c2ccc(Cl)cc2Cl)cc1C(=O)Nc1nccs1 | 100% (inactive) |
| COc1ccc2c(c1)c(-c1nonc1-c1cn(C)c3ccccc13)cn2C | 63% (inactive) |
| COC(=O)c1ccc(NC(=O)c2ccc(-c3cccc([N+](=O)[O-])c3)o2)cc1 | 97.6% (inactive) |
| COc1cccc(C2=NN3C(C2)c2cc(Br)cc(OC)c2OC32CCN(Cc3ccccc3)CC2)c1 (centres undefined) | 94.5% (inactive) |
| O=C1c2cc3c(cc2-c2c1c1cc(F)c(F)cc1c(=O)n2CCCn1ccnc1)OCO3 | 13.4% (inactive) |
| Cc1ccc2c(C(C[N+](=O)[O-])c3ccccc3F)c(-c3ccccc3)[nH]c2c1 (centres undefined) | 46.7% (inactive) |
| Cc1ccccc1COc1ccc(-c2onc(C)c2-c2ccc(Cl)cc2)cc1 | 75.6% (inactive) |
| COC[C@H](C)n1c(C2CCOCC2)nc2cnc3cc(-c4c(C)noc4C)c(OC)cc3c21 | 76.7% (inactive) |
| C#CCOc1ccc2ncnc(NCc3cccc(NC(=O)CCl)c3)c2c1 | 41.9% [8.25 µM] (inactive) |
| COc1cc(-c2nn(C)nc2-c2cc3ccccc3s2)cc(OC)c1OC | 39.8% (inactive) |
| O=C1NC(=S)N[C@H]1CC(=O)n1cnc2ccccc21 | 100% (inactive) |
| O=S(=O)(Nc1ccc(I)cc1F)c1ccc(-c2cnc(C3CC3)o2)cc1 | 63.3% (inactive) |
| CC[C@@H](C(=O)[C@@H](C)[C@@H](O)[C@H](C)[C@@H]1O[C@@H]([C@@H](CC)C(=O)O)CC[C@@H]1C)[C@H]1OC2(C=C[C@@H](O)[C@]3(CC[C@@](C)([C@H]4CC[C@](O)(CC)[C@H](C)O4)O3)O2)[C@H](C)C[C@@H]1C (some centres undefined) | 27.4% (inactive) |
| CCOC(=O)c1csc(NC(=O)COc2cccc(/C=C3\CSc4ccccc4C3=O)c2)n1 | -37.2% (active) |
| CN1CCN(c2ccc3nc(-c4ccc(OCCCCN5CCN(CCCCN6C(=O)c7cccc8cccc(c78)C6=O)CC5)cc4)[nH]c3c2)CC1 | 65.7% (inactive) |
| Cc1ncc(C(=O)Nc2ccc(CN3CCN(C)CC3)c(C(F)(F)F)c2)cc1C#Cc1cnc2cccnn12 | -29.8% (active) |

| Structure (SMILES) | growth |
| --- | --- |
| Cc1nc2c3c(-c4ccccc4)c(-c4ccccc4)oc3ncn2n1 | 94% (inactive) |
| O=C(N/N=C/c1ccccc1O)c1ccccc1Nc1ccnc(C(F)(F)F)c1 | 14.6% (inactive) |
| COC(=O)[C@]12CCC(C)(C)C[C@H]1[C@H]1C(=O)C[C@@H]3[C@@]4(C)c5c([nH]c6ccccc6c5=O)C(C)(C)[C@@H]4CC[C@@]3(C)[C@]1(C)CC2 | 82% (inactive) |
| COc1ccc(-c2n[nH]nc2-c2csc3ccccc23)cc1OC | 30.2% (inactive) |
| O=C1c2ccccc2C(=O)c2c(N=Nc3[nH]c(=S)[nH]c3O)cccc21 | 32.1% (inactive) |
| Cn1c(NCCc2ccc(O)c(O)c2)nc2c1c(=O)n(Cc1ccc(Br)cc1)c(=O)n2C | 68.4% (inactive) |
| Cc1ccc(/C=C2\SC(=S)N(CC(=O)NCCCN3CCOCC3)C2=O)cc1 | 96.5% (inactive) |
| Cc1ccc(C2Oc3ccccc3C3CC(c4cccs4)=NN32)cc1 (centres undefined) | 91.4% (inactive) |
| C=CC(=O)Nc1cccc(-c2nc(SC)nc(NCCc3ccc(OC)c(OC)c3)c2C#N)c1 | 61.9% (inactive) |
| Cc1nc(/N=C(\N)NC(=O)Nc2cccc([N+](=O)[O-])c2)sc1C | 92.9% (inactive) |
| COc1ccc(-n2nc(C)c3c(Nc4ccc(NC(=O)Nc5ccc(Cl)c(C(F)(F)F)c5)cc4)ncnc32)cc1 | 17.7% (inactive) |
| O=C(/C=C/c1cccc([N+](=O)[O-])c1)c1ccc(O)c(CN2CCN(c3cc4c(cc3F)c(=O)c(C(=O)O)cn4C3CC3)CC2)c1 | 43.2% (inactive) |
| CCC([N+](=O)[O-])S(=O)(=O)c1ccc(C)cc1 (centres undefined) | 126% (inactive) |
| Cc1cn2c(/C=C3/C(=O)Nc4c3ccc3ccccc43)c(C(F)(F)F)nc2s1 | 43.5% (inactive) |
| O=C1c2cc3c(cc2-c2c1c1ccc(F)cc1c(=O)n2C[C@H](O)[C@@H](O)[C@H](O)CO)OCO3 | 11.2% (inactive) |
| O=C(Nc1cccc2[nH]c(C(F)(F)F)nc12)c1ccc(-n2cnnn2)cc1 | 96% (inactive) |
| Fc1ccc(CNc2cccc3[nH]c(C(F)(F)F)nc23)cc1 | 76.9% (inactive) |
| O=C1c2cc3c(cc2-c2c1c1ccc(F)cc1c(=O)n2CCCNCCO)OCO3 | -54.6% (active) |
| N#CN1CC[C@H](C(=O)Nc2cc3cc(C(N)=O)ccc3cn2)C1 | -9.68% (active) |
